Reference: PubChem BioAssay (NCATS)
Where “and” joins values, the source holds several entries; their conditions need not be identical. Identical values can stand only once. Inconclusive results are not listed. Calls of active or inactive are those of the source. Unless noted, calls come from the whole dose curve; as a rule, active = well fitted curve in the direction sought with a large enough effect; inconclusive = small, poorly fitted or top-dose-only effect, or another doubt; inactive = no such curve, though single readings can be large; an effect the other way counts as inactive or inconclusive.

Columns and labels:
[1] = qHTS Assay for Identifying Gametocytocidal Compounds (AID 743244); note: potency is the fitted concentration of half-maximal effect;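 for max response: actives lower the fluorescent signal which means gametocytes are killed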; settings: P. falciparum 3D7 stage III-V gametocytes, alamarBlue, 72 h; max response: stronger effect = lower value
In short: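 Compounds are pinned into medium, gametocytes (stage III–V, 3D7, 20,000 cells/well) added, and plates held 72 h at 37 °C in 5% CO2. AlamarBlue follows for 24 h before fluorescence reading.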

[2] = qHTS assay to identify small molecule inhibitors of chordoma cells - UCH-2 (AID 1259356); note: series mostly up to about 46 µM
[3] = P-glycoprotein substrates identified in KB-8-5-11 adenocarcinoma cell line, qHTS therapeutic library screen (AID 1346987); settings: outcome: dose series up to 44.5 µM unless noted; note: nearly all actives have a fitted effect of over 65% in size; note: potency is the fitted concentration of half-maximal effect
In short: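 KB-8-5-11: colchicine-selected sub-line of KB-3-1 over-expressing P-gp; assay medium lacked colchicine. 72 h drug exposure at 37 degree C, CellTiter-Glo.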

[4] = qHTS assay for small molecule agonists of the antioxidant response element (ARE) signaling pathway measured by Nrf2-dependant transcriptional activity - cell viability counter screen (AID 720653; active = well fitted curve in the direction sought with a large enough effect in the repeat runs; an effect the other way counts as inactive or inconclusive); settings: ARE-bla HepG2 viability, CellTiter-Glo ATP luminescence, 16 h; stronger effect = lower value
In short: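 Cytotoxicity counter screen: intracellular ATP quantified by CellTiter-Glo luminescence in the same ARE-bla HepG2 plates, after 16 h compound exposure and a 2 h beta-lactamase substrate step.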

[5] = qHTS assay for cell viability of HEK293 cells (AID 743288); settings: ATP luminescence (CellTiter-Glo), 18 h; max response: stronger effect = lower value; note: nearly all actives have a fitted effect of over 50% in size
In short: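 Environmental chemicals tested in qHTS format against parental HEK293 cells; 18 h treatment, 37 C; read-out ATP luminescence (CellTiter-Glo), 30 min RT development.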

[6] = qHTS assay for cell viability of the p53RE-bla HCT-116 cell line (AID 743292); note: nearly all actives have a fitted effect of over 55% in size
In short: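 Viability of compound-treated p53RE-bla HCT-116 cells is taken from ATP-dependent luciferase luminescence. Treatment lasts 16 h at 37 C after a 5 h settling period; detection follows 30 min at room temperature.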
% is set by controls: 0 for no effect and ±100 for the full control effect.

Cn1nnnc1SCC1=C(C(=O)O)N2C(=O)[C@@H](NC(=O)[C@H](O)c3ccccc3)[C@H]2SC1
inactive: max response [1] -1.19% | Potency [2] | Potency [3]

CC1(C)[C@H]2CC[C@]1(C)[C@H](O)C2
inactive: max response [1] 0.139% | Potency [2] | Potency [3]

COC(=O)C(CN)c1c[nH]c2ccc(OC)cc12 (stereo not given)
inactive: max response [1] -6.34% | Potency [2] | Potency [3]

O=C(NNCNNC(=O)c1ccncc1)c1ccncc1
inactive: max response [1] 16.9% | Potency [2] | Potency [3]

O=C1N=C2SCCN2C(=O)C1Cc1ccc(Cl)cc1 (stereo not given)
inactive: max response [1] -5.09% | Potency [2] | Potency [3]

C[Se]CC[C@H](N)C(=O)O
inactive: Potency [2] | Potency [3]

CC[C@H](C)[C@@H]1NC(=O)[C@H](Cc2ccc(O)cc2)NC(=O)[C@@H](N)CSSC[C@@H](C(=O)N2CCC[C@H]2C(=O)N[C@@H](CC(C)C)C(=O)NCC(N)=O)NC(=O)[C@H](CC(N)=O)NC(=O)[C@H](CCC(N)=O)NC1=O
inactive: max response [1] 0.419% | Potency [2] | Potency [3]

CC1(C)S[C@@H]2[C@H](NC(=O)C3(N)CCCCC3)C(=O)N2[C@H]1C(=O)O
inactive: max response [1] 7.96% | Potency [2] | Potency [3]

CC(/C=C/C=C(\C)C(=O)O[C@@H]1O[C@H](CO[C@@H]2O[C@H](CO)[C@@H](O)[C@H](O)[C@H]2O)[C@@H](O)[C@H](O)[C@H]1O)=C\C=C\C=C(C)\C=C\C=C(/C)C(=O)O[C@@H]1O[C@H](CO[C@@H]2O[C@H](CO)[C@@H](O)[C@H](O)[C@H]2O)[C@@H](O)[C@H](O)[C@H]1O
inactive: max response [1] 5.1% | Potency [2] | Potency [3]

OC[C@H]1O[C@@H]2O[C@H]3[C@H](O)[C@@H](O)[C@@H](O[C@H]4[C@H](O)[C@@H](O)[C@@H](O[C@H]5[C@H](O)[C@@H](O)[C@@H](O[C@H]6[C@H](O)[C@@H](O)[C@@H](O[C@H]7[C@H](O)[C@@H](O)[C@@H](O[C@H]1[C@H](O)[C@H]2O)O[C@@H]7CO)O[C@@H]6CO)O[C@@H]5CO)O[C@@H]4CO)O[C@@H]3CO
inactive: max response [4] -2.78% and 5.87% | max response [1] -7.1% | max response [5] -12.8% and 1.56% | outcome [6] | Potency [2] | Potency [3]

CC1=CC(=O)NS(=O)(=O)O1
inactive: max response [4] 6.07% and 6.81% | max response [1] -2.22% | max response [5] -5.77% and -0.759% | outcome [6] | Potency [2] | Potency [3]

COc1ccc2cc([C@H](C)CO)ccc2c1
inactive: max response [1] 13.6% | Potency [3]

CCCCC[C@H](O)/C=C/[C@H]1[C@H](O)CC(=O)[C@@H]1CCCCCCC(=O)O
inactive: max response [1] -10.5% | Potency [2] | Potency [3]

COc1ccc([C@@H]2CC(=O)c3c(O)cc(O[C@@H]4O[C@H](CO[C@@H]5O[C@@H](C)[C@H](O)[C@@H](O)[C@H]5O)[C@@H](O)[C@H](O)[C@H]4O)cc3O2)cc1O
inactive: Potency [2] | Potency [3]

CCN1\C(=C/C=C/C=C/c2sc3ccccc3[n+]2CC)Sc2ccccc21
active: Potency [1] 11.2 µM | Potency [3] 16.4 µM

[O]=[Bi][O][Bi]=[O]
inactive: max response [1] 11.3% | Potency [2] | Potency [3]
